Source: PubChem
Only some compounds are listed: those with a hit (about 10% of all), similar ones and a draw of the others.
G9a inh – qHTS Assay for Inhibitors of Histone Lysine Methyltransferase G9a. G9a H3K9 monomethylation, AlphaScreen, 2 h. 350,000 tested, 8.8% active. Histone-lysine N-methyltransferase EHMT2 (Homo sapiens), Q96KQ7. Potency, µM (doses to about 102 µM), actives largely listed as inhibitors; note: nearly all actives have a fitted effect of over 75% in size
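G9a (20 nM) preincubated 15 min RT with compounds, then 500 nM biotinylated H3K9 peptide and 20 uM SAM added; 2 h RT reaction. Monomethyl-H3K9 product detected by AlphaScreen with anti-H3K9me1 antibody, streptavidin donor and anti-rabbit IgG acceptor beads.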
CCT chaperon mod – High-Throughput Screening for Modulators of Cytosolic Chaperonin Activity; purified chaperonin ATPase assay, HTRF ADP detection, 30 min; 360,000 tested, 0.3% active; activity change, % (no concentration beside the values), hits read low; in the data active = activity change below about -30%
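ATPase activity: ADP formed was measured by HTRF Transcreener (665/615 nm ratio) after 30 min at 37 deg C with 10 uM ATP. Compounds screened at one 76 uM concentration against 40 or 20 nM TRiC in Tris pH 7.4/KCl/MgCl2/DTT buffer.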
MmCpn inh – Inhibitors of TCP-1 ring complex (TRiC) of Methanococcus maripaludis (MmCpn): qHTS. purified Mm-Cpn ATPase, ADP Transcreener TR-FRET. Chaperonin Mm-Cpn (Methanococcus maripaludis). 330,000 tested, 0.031% active. Potency, µM (doses to about 76.9 µM), actives largely listed as inhibitors; note: nearly all actives have a fitted effect of over 80% in size
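Purified archaeal Mm-CPN (25nM final) preincubated 10 min at 37degC with compound, then 10uM ATP for 30 min at 37degC; ADP measured by HTRF Transcreener TR-FRET; buffer 30 mM TRIS pH 7.4, 100mM KCl, 5mM MgCl2, 1mM DTT.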
VDR inhibitor – Inhibitors of the vitamin D receptor (VDR): qHTS | VDR-SRC2-3 peptide fluorescence polarization, 2 h | 400,000 tested, 0.93% active | Potency, µM, actives largely listed as inhibitors | Vitamin D3 receptor (Homo sapiens), P11473 | AID 504847, 2011
Target sequence (P11473 whole entry, looked up): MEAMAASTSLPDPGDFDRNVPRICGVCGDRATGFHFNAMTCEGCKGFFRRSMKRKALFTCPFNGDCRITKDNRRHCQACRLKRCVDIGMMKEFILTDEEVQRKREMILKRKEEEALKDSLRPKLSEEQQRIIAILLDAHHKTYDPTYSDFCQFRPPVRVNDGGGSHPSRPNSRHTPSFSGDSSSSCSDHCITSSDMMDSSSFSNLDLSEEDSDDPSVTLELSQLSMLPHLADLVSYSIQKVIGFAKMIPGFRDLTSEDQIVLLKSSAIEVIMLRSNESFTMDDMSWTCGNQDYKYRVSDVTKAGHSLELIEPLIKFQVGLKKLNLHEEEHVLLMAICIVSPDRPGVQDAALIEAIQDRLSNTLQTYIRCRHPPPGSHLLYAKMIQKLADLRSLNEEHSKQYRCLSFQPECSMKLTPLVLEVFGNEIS
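Compounds are added to VDR with labelled SRC2-3 coactivator peptide and held 2 h at room temperature. Inhibition of the VDR–peptide interaction is then read as a change in fluorescence polarization.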
PLK1 PBD block – qHTS for Inhibitors of PLK1-PDB (polo-like kinase 1 - polo-box domain): Primary Screen; Serine/threonine-protein kinase PLK1 (Homo sapiens), P53350; Plk1 PBD binding of FITC phosphopeptide, fluorescence polarization; Potency, µM, most hits filed as inhibitors; 360,000 tested, 2.8% active; note: series mostly up to about 57 µM; nearly all actives have a fitted effect of over 65% in size
Sfp PPTase inh – qHTS Assay for Inhibitors of Bacillus subtilis Sfp phosphopantetheinyl transferase (PPTase) | Biochemical Sfp PPTase activity, qHTS | Potency, µM, hits mostly inhibitors | 310,000 tested, 3.5% active | 4'-phosphopantetheinyl transferase ffp (Bacillus subtilis), Q9F4F7 | AID 1490, 2009;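 note: the enzyme is Sfp with the accession as filed and its product quenches rhodamine fluorescence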
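Fluorescence-quenching assay with 15 nM Sfp, 5 uM rhodamine-CoA and 12.5 uM BHQ-2-labelled ybbR peptide in pH 7.6 Hepes/MgCl2 buffer. Enzyme was pre-incubated with compound for 15 min at room temperature. Rate was taken from the 30-min fluorescence change (525/598 nm).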
Each line names hits and unclear results; the compound was inactive in the other large screens; ! = not confirmed by another sample. Unless noted, calls come from the whole dose curve; as a rule, active = well fitted curve in the direction sought with a large enough effect; inconclusive = small, poorly fitted or top-dose-only effect, or another doubt; inactive = no such curve, though single readings can be large; an effect the other way counts as inactive or inconclusive.

CC(C)(C)C1CCC(=NNS(=O)(=O)c2ccc(Br)cc2)CC1 (stereo not drawn)	G9a inh 7.9µM
COc1cccc(-c2nn[nH]n2)c1O	G9a inh 3.5µM, Sfp PPTase inh 50µM
CCOC(=O)c1c(NC(=O)C2CCCO2)sc2c1CCC2 (stereo not drawn)	none (no result: MmCpn inh)
CCOC(=O)c1c(C)[nH]c(C(=O)N2CCN(c3ccc(OC)cc3)CC2)c1C	G9a inh 45µM
CCOC(=O)C1=C(C)N(c2ccc(C)c(C)c2)C(=O)/C1=C\c1ccco1	G9a inh 35µM, Sfp PPTase inh inconclusive
CCn1c(O)c(N=Nc2ccc3ccccc3n2)c2ccccc21	Sfp PPTase inh 22µM (no result: G9a inh)
COC(=O)C1=C(C)N(c2ccc(C)c(C)c2)/C(=C/c2ccco2)C1=O	G9a inh inconclusive, Sfp PPTase inh inconclusive
Cc1c(C(=O)O)oc2ccc(S(=O)(=O)N3CC(C)CC(C)C3)cc12 (stereo not drawn)	none
CC(C)C(=O)NNc1nc2ccccc2s1	none
Cc1ccc(S(=O)(=O)N2CCN(C(C)C(=O)Nc3ccccc3-c3ccccc3)CC2)cc1 (stereo not drawn)	none
COc1cccc(-c2nc3c(C#N)c[nH]n3c2NC2CCCC2)c1OC	none (no result: CCT chaperon mod, MmCpn inh, PLK1 PBD block, Sfp PPTase inh)
COc1ccc(N2C(=O)CC(N3CCN(Cc4ccc5c(c4)OCO5)CC3)C2=O)cc1 (stereo not drawn)	G9a inh 39.8µM
Cc1cccc(C)c1Nc1c(-c2cccs2)nc2ncccn12	VDR inhibitor inconclusive (no result: CCT chaperon mod, MmCpn inh, PLK1 PBD block, Sfp PPTase inh)
COc1ccccc1NS(=O)(=O)c1cccc(-n2c(O)c(C=Nc3ccccc3C(=O)O)c3ccccc3c2=O)c1	G9a inh 45µM, PLK1 PBD block 30µM
C=CC[C@](C)(Nc1ccc(OC)cc1)C(=O)OCC	none (no result: G9a inh, CCT chaperon mod, MmCpn inh, PLK1 PBD block)
O=C(NCCCN1CCOCC1)c1ccc2c(=O)n(Cc3cccc(Br)c3)c(=S)[nH]c2c1	G9a inh 35µM
CCOc1ccc(-c2nn(CC(=O)NC3CCCCC3)c3c2cnc2ccc(C)cc23)cc1	none (no result: CCT chaperon mod, MmCpn inh, PLK1 PBD block, Sfp PPTase inh)
CC(=O)N1CC[C@H]2CC(=O)CC[C@@]21C	none (no result: CCT chaperon mod, MmCpn inh, PLK1 PBD block)
CC1(C)Cc2c(c(N3CCOCC3)nc3sc(C(=O)Nc4ccccc4)c(N)c23)CO1	G9a inh 28.2µM, MmCpn inh inconclusive
COc1cccc2cc(C(=O)CS(=O)(=O)c3ccc(C(C)(C)C)cc3)c(=O)oc12	G9a inh inconclusive, PLK1 PBD block 7.52µM
Cc1occc1C(=O)NCCCCNC(=O)c1ccoc1C	none
CCCCNC(=O)c1ccc2c(c1)NC(=O)C(CS(=O)(=O)Cc1ccc(C)cc1)N2 (stereo not drawn)	G9a inh inconclusive (no result: CCT chaperon mod, MmCpn inh, PLK1 PBD block, Sfp PPTase inh)
CCOc1ccc(NC(=S)Nc2ccc(Br)cc2Cl)cc1	Sfp PPTase inh 40µM
Cc1ccc(CCNS(=O)(=O)c2cnc[nH]2)cc1	CCT chaperon mod -39
COc1ccc(Br)cc1C(C[N+](=O)[O-])c1c(N)n(C)c(=O)n(C)c1=O (stereo not drawn)	VDR inhibitor inconclusive, Sfp PPTase inh inconclusive (no result: G9a inh)
CCCCN(C)CCCNC(=O)Cn1ncc2c3ccccc3n(Cc3ccccc3)c2c1=O	none (no result: CCT chaperon mod, MmCpn inh, PLK1 PBD block, Sfp PPTase inh)
COc1ccc(S(=O)(=O)NCC(c2ccco2)S(=O)(=O)c2ccc(C)cc2)cc1C (stereo not drawn)	none (no result: CCT chaperon mod, MmCpn inh, PLK1 PBD block, Sfp PPTase inh)
Cc1nnc(N2CCN(c3ccccc3)CC2)c2c1nnn2Cc1ccc(F)cc1	none (no result: CCT chaperon mod, MmCpn inh, PLK1 PBD block, Sfp PPTase inh)
Cc1cccc(N/N=C/c2ccccc2O)c1	G9a inh 1.58µM
O=C(CCn1ccc2cc(S(=O)(=O)N3CCCC3)ccc21)NCc1cccc(F)c1	VDR inhibitor inconclusive, PLK1 PBD block 7.52µM
